Assay results reported in PubChem BioAssay AID504834 (National Center for Advancing Translational Sciences (NCATS), 2011).
Where “and” joins values, the source holds several entries; their conditions need not be identical. Identical values can stand only once. Among all 320,000 compounds or so, about 22,000 (6.9%) were called active. Another 27% or so got no clear call; they are omitted. The sample holds actives, similar compounds and a random draw of the others, so the mix is not that of the screen. The call rests on the fitted dose curve; in most records, active means well fitted inhibition curve with a large enough effect; inconclusive means small, poorly fitted or top-dose-only effect, or another doubt; inactive means no such curve, though single readings can be large or run the other way. Where a structure was tested more than once in an assay, its records may differ in their call.

test: Primary qHTS for delayed death inhibitors of the malarial parasite plastid, 96 hour incubation; settings: P. falciparum luciferase reporter growth; series mostly up to 28.7 µM; activity change, negative = inhibition: at the top concentration
Outline: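 Cell-based qHTS: luciferase-tagged P. falciparum in erythrocytes (2% hematocrit, 0.05% parasitemia final) incubated with compounds for 96 hours, 37 C, 5% CO2; luciferase detection reagent then added and luminescence measured.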
On the % scale 0 is the no-effect control and ±100 the full control effect; potency means the concentration at half of the fitted maximal effect.

Structure (SMILES) | activity change, negative = inhibition | Potency
CCOC(=O)N1CCN(C(=O)CSc2nc(=O)n3cccc(C)c3n2)CC1 | 8.94% (inactive) | 
O=C(Cn1nnc(-c2ccccc2)n1)NC(=O)NC1CCCC1 | 16.9% (inactive) | 
O=C(NCCO)C(=O)NCC(c1ccc2c(c1)OCO2)N1CCN(c2ccc(F)cc2)CC1 (configuration not stated) | 3.63% (inactive) | 
COc1ccc(-c2[nH]ncc2CN(Cc2nccn2C)C(C)C)cc1F | -16.8% (inactive) | 
CC1CCN(C(=O)c2ccccc2NC(=O)Cc2ccccc2)CC1 | 7.37% (inactive) | 
c1ccc(NCc2cccc3ccccc23)nc1 | -21% (inactive) | 
Cc1nc2sccn2c(=O)c1S(=O)(=O)NCCc1ccccc1 | 0% (inactive) | 
O=S(=O)(c1cc(Cl)ccc1Cl)N1CCN(Cc2ccco2)CC1 | 2.9% (inactive) | 
CC(=O)Nc1ccc(NC(=O)[C@@H](NC(=O)c2cccc(C)c2)C(C)C)cc1 | 14.8% (inactive) | 
COc1ccccc1NC(=O)COC(=O)COc1ccccc1F | 2.96% (inactive) | 
COc1ccc2oc(=O)c(C(=O)NCc3ccccn3)cc2c1 | 54.7% (inactive) | 
CCOC(=O)N1CCN(c2c(NCCN3CCN(c4ccccc4F)CC3)c(=O)c2=O)CC1 | -26% (inactive) | 
COc1ccc(C2CC(c3cccs3)=NN2C(=O)CCC(=O)O)cc1OC (configuration not stated) |  | 2.62 µM (active)
CC(=O)N=c1ncn(CC(COC(C)=O)OC(C)=O)c2nc[nH]c12 (configuration not stated) |  | 7.38 µM (active)
O=C(OCC(=O)N1CCOCC1)c1ccc2ccccc2c1 | 35.2% (inactive) | 
CC1C(=O)N2CCCc3cc(S(=O)(=O)NCc4ccc(F)cc4)cc1c32 (configuration not stated) | -6.87% (inactive) | 
NC(=O)c1nnsc1-c1ccc(-c2snnc2C(N)=O)cc1 | 79.6% (inactive) | 
COc1ccc(C(=O)N/N=C(\C)CC(=O)Nc2ccc(Cl)cn2)cc1 | 34.4% (inactive) | 
CCCCC(CC)CNCc1cccn1CCN1CCOCC1 (configuration not stated) |  | 11.7 µM (active)
CC(C(=O)NC1CCCCC1)N1C(=O)c2cccc3cccc1c23 (configuration not stated) | -27.6% (inactive) | 
Cc1cccc(C)c1NC(=O)CCCSc1nnc(-c2ccco2)n1-c1ccccc1 | 22.3% (inactive) | 
N#Cc1nc(Cc2ccccc2)oc1NCCc1ccccc1 | 0.675% (inactive) | 
Cc1ccc(CNCc2ccc3c(c2)OCO3)c(C)c1 | -28.5% (inactive) | 
CC1CCCCN1S(=O)(=O)c1ccc(S(=O)(=O)N(CC(=O)Nc2ccccc2)Cc2cccs2)cc1 (configuration not stated) |  | 4.65 µM (active)
CCOCCCN(C(=O)Cn1nnc(-c2ccc(OC)c(OC)c2)n1)C(CC)C(=O)NC1CCCC1 (configuration not stated) | 5.08% (inactive) | 
Cc1cc(C(=O)Nc2nnc(C3CC3)s2)c(C)s1 | 249% (inactive) | 

Structure (SMILES) | activity change, negative = inhibition | Potency
O=C(c1ccncc1)N1CCN(S(=O)(=O)c2cccc([N+](=O)[O-])c2)CC1 | -3.4% (inactive) | 
COc1ccc(CNC(=O)c2cc(C(=O)C3CC3)c[nH]2)cc1 | 12.8% (inactive) | 
COc1ccc(S(=O)(=O)N(CC(=O)N/N=C/c2ccc(C(=O)O)cc2)Cc2ccccc2)cc1OC | 32.2% (inactive) | 
O=C(Cc1ccccc1Cl)N1CCOCC1 | 52% (inactive) | 
O=C(/C=C/c1ccc(Cl)c([N+](=O)[O-])c1)c1ccc(O)cc1 |  | 9.28 µM (active)
CCCc1ccc(-c2csc(NC(=O)Cc3cccs3)n2)cc1 |  | 11.7 µM (active)
COc1c(C)c2c(c(O)c1C/C=C(\C)CCC(=O)O)C(=O)OC2 |  | 1.61 µM (active)
CCOC(=O)c1c(-c2ccccc2)oc2cc(Br)c(O)cc12 | 1.74% (inactive) | 
Cc1ccc(-c2nc(-c3cccnc3)sc2CC(=O)Nc2ccc(C)c(Cl)c2)cc1 |  | 11.7 µM (active)
Cc1c(C(=O)Nc2cccc(Cl)c2)cn2c(nc3ccccc32)c1C#N |  | 2.94 µM (active)
Cc1ccc2c(CN3CCN(S(=O)(=O)c4ccccc4C(F)(F)F)CC3)cc(=O)oc2c1 |  | 9.28 µM (active)
COc1cc(CN2CCC(n3nccc3NC(=O)CCCc3ccccc3)CC2)ccc1O | 15.5% (inactive) | 
CNC1(c2nnnn2-c2c(C)cccc2C)CCOC(C)(C)C1 (configuration not stated) | -24.4% (inactive) | 
Cc1ccccc1N1CCN(S(=O)(=O)c2ccc3ccccc3c2)CC1 | 14.2% (inactive) | 
O=C(CNC(=O)c1cccnc1)N/N=C/c1cc(Br)c(O)c(Br)c1 | 45% (inactive) | 
O=C(COc1ccc(Cl)cc1)NCCS(=O)(=O)N1CCN(c2ccc(F)cc2)CC1 | 31.9% (inactive) | 
O=C(NC1CCCC1)C1CC(=O)N(c2ccc(F)cc2)C1 (configuration not stated) | -9.08% (inactive) | 
Cc1ccc2[nH]c(=O)c(CC(=O)O)c(-c3ccccc3)c2c1 | 0.826% (inactive) | 
CN=C(NC#N)NCCSCc1nc[nH]c1C |  | inactive and 13.5 µM (active)
O=C(NCCN1CCN(C(=O)c2cccc([N+](=O)[O-])c2)CC1)C(=O)NCc1ccc(Cl)cc1 | -0.891% (inactive) | 
O=C(NCCCNC(=O)c1ccccc1Cl)c1cnccn1 | 22.9% (inactive) | 
CC(OC(=O)CNC(=O)c1ccc(Cl)c([N+](=O)[O-])c1)C(=O)NCc1ccco1 (configuration not stated) | 7.29% (inactive) | 
C[C@@H](NC(=O)[C@@H]1Cc2ccccc2CN1)C(=O)NC1CCCC1 | -9.37% (inactive) | 
CCN(CC)c1nc(-c2ccccc2)cc(C(F)(F)F)c1C#N | -30% (inactive) | 
O=C(Oc1ccc(-c2nnco2)cc1)c1ccc(F)c(S(=O)(=O)N2CCOCC2)c1 | -11.3% (inactive) | 
CCCCNC(=O)CN1C(=O)NC(Cc2ccccc2)(Cc2ccccc2)C1=O | 7.91% (inactive) | 
